# Source: PubChem BioAssay (NCATS)
# Inconclusive results are not listed. Where a call stands in place of a potency, no number is given. A number with no mark means an inactive call. The source made the active and inactive calls. Calls come from the whole dose curve; as a rule, active = well fitted curve in the direction sought with a large enough effect; inconclusive = small, poorly fitted or top-dose-only effect, or another doubt; inactive = no such curve, though single readings can be large; an effect the other way counts as inactive or inconclusive.
# Legend:
# CRL-7250 = normal cell line; experiment: Cytotoxic Profiling of Annotated Libraries Using Quantitative High-Throughput Screening (AID 1296008); settings: Five cell lines viability, CellTiter-Glo ATP luminescence, 48-72 h; max response: hits give low values; note: nearly all actives have a fitted effect of over 60% in size
# In short: (§1)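 Cells exposed to compounds for 48 or 72 hr at 37 degrees Celsius. Viability read as ATP-coupled luminescence with CellTiter-Glo after 10 min at room temperature.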
# HEK293 = experiment: as above; settings: Five cell lines viability, CellTiter-Glo ATP luminescence, 48-72 h; max response: hits give low values
# In short: as §1
# KB-3-1 = experiment: as above; settings: Five cell lines viability, CellTiter-Glo ATP luminescence, 48-72 h; max response: hits give low values
# In short: as §1
# NIH3T3 [1] = experiment: as above; settings: Five cell lines viability, CellTiter-Glo ATP luminescence, 48-72 h; max response: hits give low values
# In short: as §1
# MCC-13 = experiment: qHTS assay to identify novel small-molecules to repurpose for Merkel cell carcinoma treatment (AID 1296009); settings: MCC and control cell lines, CellTiter-Glo viability, 72 h; series mostly up to 46 µM; note: nearly all actives have a fitted effect of over 60% in size
# In short: (§2)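 CellTiter-Glo luminescence after 72 hr compound exposure at 37 degree celsius gave cell viability. Libraries NPC and MIPE were run as 8- and 11-point dose responses; RLUs normalized to DMSO (negative) and no-cell (cytotoxicity) controls.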
# MCC-26 = experiment: as above; settings: MCC and control cell lines, CellTiter-Glo viability, 72 h; series mostly up to 46 µM
# In short: as §2
# MKL-1 = experiment: as above; settings: MCC and control cell lines, CellTiter-Glo viability, 72 h; series mostly up to 46 µM
# In short: as §2
# MKL-2 = experiment: as above; settings: MCC and control cell lines, CellTiter-Glo viability, 72 h; series mostly up to 46 µM
# In short: as §2
# UISO = experiment: as above; settings: MCC and control cell lines, CellTiter-Glo viability, 72 h; series mostly up to 46 µM
# In short: as §2
# WaGa = experiment: as above; settings: MCC and control cell lines, CellTiter-Glo viability, 72 h; series mostly up to 46 µM
# In short: as §2
# C33A = experiment: Primary qHTS to identify gynecologic anti-cancer compounds using libraries of approved drugs and bioactive compounds (AID 1345084); settings: Gynecologic cancer cell panel viability, ATPlite luminescence, 48 h; series mostly up to 57.5 µM; note: nearly all actives have a fitted effect of over 55% in size
# In short: (§3)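 48 h compound exposure at 37 C, 5% CO2; five-point qHTS. ATPlite luminescence readout of cell ATP.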
# CASKI = experiment: as above; settings: Gynecologic cancer cell panel viability, ATPlite luminescence, 48 h; series mostly up to 57.5 µM
# In short: as §3
# Es-2 = experiment: as above; settings: Gynecologic cancer cell panel viability, ATPlite luminescence, 48 h; series mostly up to 57.5 µM
# In short: as §3
# HeLa = experiment: as above; settings: Gynecologic cancer cell panel viability, ATPlite luminescence, 48 h; series mostly up to 57.5 µM
# In short: as §3
# HEK293T = experiment: qHTS assay to identify novel small-molecules to repurpose for Merkel cell carcinoma treatment (AID 1296009); settings: MCC and control cell lines, CellTiter-Glo viability, 72 h; at 44.8 µM (top of the series) unless noted; note: nearly all actives have a fitted effect of over 60% in size
# In short: as §2
# W2 = experiment: qHTS profiling for inhibitors of Plasmodium falciparum proliferation (AID 504749); note: nearly all actives have a fitted effect of over 60% in size; settings: P. falciparum in erythrocytes, SYBR Green DNA, 72 h; series mostly up to 28.7 µM
# In short: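 SYBR Green fluorescence (ex 485 nm, em 535 nm) reports parasite DNA after 72 h compound exposure of infected red cells at 0.3% parasitemia, 2.5% hematocrit; signal normalized to 0.29 uM artemisinin and vehicle wells.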
# CAOV3 = experiment: Primary qHTS to identify gynecologic anti-cancer compounds using libraries of approved drugs and bioactive compounds (AID 1345084); settings: Gynecologic cancer cell panel viability, ATPlite luminescence, 48 h; series mostly up to 57.5 µM; note: nearly all actives have a fitted effect of over 55% in size
# In short: as §3
# HaCat = experiment: Cytotoxic Profiling of Annotated Libraries Using Quantitative High-Throughput Screening (AID 1296008); settings: Five cell lines viability, CellTiter-Glo ATP luminescence, 48-72 h; max response: hits give low values; note: nearly all actives have a fitted effect of over 60% in size
# In short: as §1
# NIH3T3 [2] = experiment: qHTS assay to identify novel small-molecules to repurpose for Merkel cell carcinoma treatment (AID 1296009); settings: MCC and control cell lines, CellTiter-Glo viability, 72 h; at 44.8 µM (top of the series); note: nearly all actives have a fitted effect of over 60% in size
# In short: as §2
# Potency is the fitted concentration of half-maximal effect.
smiles,measurement,setting,value
C#C[C@]1(O)CC[C@H]2[C@@H]3CCC4=CC(=O)CC[C@@H]4[C@H]3CC[C@@]21CC,max response,CRL-7250,-4.9%
same,max response,HEK293,-17.9%
same,max response,KB-3-1,-1.4%
same,max response,NIH3T3 [1],-3.66%
same,Potency,MCC-13,inactive
same,Potency,MCC-26,inactive
same,Potency,MKL-1,inactive
same,Potency,MKL-2,inactive
same,Potency,UISO,inactive
same,Potency,WaGa,inactive
same,Potency,C33A,inactive
same,Potency,CASKI,inactive
same,Potency,Es-2,inactive
same,Potency,HeLa,3.55 µM (active)
CC1(C)OC[C@@H]2O[C@@]3(C(=O)O)OC(C)(C)O[C@H]3[C@@H]2O1,max response,CRL-7250,-27.6%
same,outcome,HEK293,inactive
same,max response,KB-3-1,-15.5%
same,max response,NIH3T3 [1],-5.58%
same,outcome,HEK293T,inactive
same,Potency,MCC-13,inactive
same,Potency,MCC-26,inactive
same,Potency,MKL-1,inactive
same,Potency,MKL-2,inactive
same,Potency,UISO,inactive
same,Potency,WaGa,inactive
same,Potency,C33A,inactive
same,Potency,CASKI,inactive
same,Potency,Es-2,inactive
same,Potency,HeLa,inactive
N=C(N)N1CCc2ccccc2C1,Potency,W2,inactive
same,max response,CRL-7250,-4.65%
same,max response,HEK293,-8.82%
same,max response,KB-3-1,4.15%
same,max response,NIH3T3 [1],-1.16%
same,"activity change, negative = cytotoxicity",MCC-13,22.3% [at 4.84 µM]
same,"activity change, negative = cytotoxicity",MCC-26,-4.65% [at 4.84 µM]
same,"activity change, negative = cytotoxicity",MKL-1,-2.59% [at 4.84 µM]
same,"activity change, negative = cytotoxicity",MKL-2,-8.08% [at 4.84 µM]
same,"activity change, negative = cytotoxicity",UISO,-8.38% [at 4.84 µM]
same,"activity change, negative = cytotoxicity",WaGa,-9.27% [at 4.84 µM]
same,"activity change, negative = cytotoxicity",C33A,-2.35% [at 6.55 µM]
same,"activity change, negative = cytotoxicity",CAOV3,8.37% [at 6.55 µM]
same,"activity change, negative = cytotoxicity",CASKI,-9.81% [at 6.55 µM]
same,"activity change, negative = cytotoxicity",Es-2,-6.19% [at 6.55 µM]
same,"activity change, negative = cytotoxicity",HeLa,-13.2% [at 6.55 µM]
CCN(CC)CCOc1ccc2c(c1)C(=O)c1cc(OCCN(CC)CC)ccc1-2,Potency,W2,13.5 µM (active)
same,Potency,CRL-7250,23.7 µM (active)
same,Potency,HEK293,7.5 µM (active)
same,max response,KB-3-1,41.3%
same,Potency,MKL-1,13.3 µM (active)
same,Potency,MKL-2,2.37 µM (active)
same,Potency,WaGa,15 µM (active)
same,Potency,C33A,17.8 µM (active)
same,Potency,HeLa,inactive
OC[C@H]1O[C@@H](Oc2ccc(O)cc2)[C@H](O)[C@@H](O)[C@@H]1O,max response,CRL-7250,-17%
same,max response,HEK293,-74.1%
same,max response,KB-3-1,3.33%
same,max response,NIH3T3 [1],-45.3%
same,Potency,MCC-13,inactive
same,Potency,MCC-26,inactive
same,Potency,MKL-1,inactive
same,Potency,MKL-2,inactive
same,Potency,UISO,inactive
same,Potency,C33A,inactive
same,Potency,CAOV3,inactive
same,Potency,CASKI,inactive
same,Potency,Es-2,inactive
same,Potency,HeLa,inactive
CN(C)CCN1C(=O)c2ccccc2N(C)c2ccccc21,Potency,W2,2.13 µM (active)
same,max response,CRL-7250,-7.77%
same,max response,HEK293,-1.88%
same,max response,KB-3-1,3.06%
same,max response,NIH3T3 [1],-0.0642%
same,Potency,MCC-13,inactive
same,Potency,MCC-26,inactive
same,Potency,MKL-1,inactive
same,Potency,MKL-2,inactive
same,Potency,UISO,inactive
same,Potency,WaGa,inactive
same,Potency,C33A,inactive
same,Potency,CASKI,inactive
same,Potency,Es-2,inactive
same,Potency,HeLa,inactive
CCN[C@@H]1C[C@H](N)[C@@H](OC2OC(CN)=CCC2N)[C@H](O)[C@H]1O[C@H]1OC[C@](C)(O)[C@H](NC)[C@H]1O (stereo partly specified),max response,CRL-7250,0.244%
same,outcome,HEK293,inactive
same,max response,KB-3-1,17.1%
same,max response,NIH3T3 [1],-0.0944%
same,outcome,HEK293T,inactive [at 0.588 µM]
same,"activity change, negative = cytotoxicity",MCC-13,16.3% [at 0.597 µM]
same,"activity change, negative = cytotoxicity",MCC-26,2.75% [at 0.597 µM]
same,"activity change, negative = cytotoxicity",MKL-1,9.5% [at 0.597 µM]
same,"activity change, negative = cytotoxicity",MKL-2,2.5% [at 0.597 µM]
same,"activity change, negative = cytotoxicity",UISO,19.1% [at 0.597 µM]
same,"activity change, negative = cytotoxicity",WaGa,13.3% [at 0.597 µM]
same,"activity change, negative = cytotoxicity",C33A,4.69% [at 0.462 µM]
same,"activity change, negative = cytotoxicity",CAOV3,0% [at 0.462 µM]
same,"activity change, negative = cytotoxicity",CASKI,-0.808% [at 0.462 µM]
same,"activity change, negative = cytotoxicity",Es-2,9.29% [at 0.462 µM]
same,"activity change, negative = cytotoxicity",HeLa,15.4% [at 0.462 µM]
COc1ccc(CN(CCN(C)C)c2ncccn2)cc1,Potency,W2,5.36 µM (active)
same,max response,CRL-7250,0.19%
same,outcome,HEK293,inactive
same,max response,KB-3-1,-2.44%
same,max response,NIH3T3 [1],-1.92%
same,outcome,HEK293T,inactive
same,Potency,MCC-13,inactive
same,Potency,MKL-1,inactive
same,Potency,MKL-2,inactive
same,Potency,UISO,inactive
same,Potency,WaGa,inactive
same,Potency,C33A,inactive
same,Potency,CASKI,inactive
same,Potency,Es-2,inactive
same,Potency,HeLa,inactive
Cc1cccc(C)c1NC(=O)CN1CCCCCC1,outcome,CRL-7250,inactive
same,max response,HEK293,2.2%
same,max response,KB-3-1,2.19%
same,max response,NIH3T3 [1],1.11%
same,Potency,MCC-13,inactive
same,Potency,MCC-26,inactive
same,Potency,MKL-1,inactive
same,Potency,MKL-2,inactive
same,Potency,UISO,inactive
same,Potency,WaGa,inactive
same,Potency,C33A,inactive
same,Potency,CAOV3,inactive
same,Potency,CASKI,inactive
same,Potency,Es-2,inactive
same,Potency,HeLa,inactive
Nc1ccc(S(=O)(=O)NCc2ccccc2)cc1,Potency,W2,inactive
same,max response,CRL-7250,-13.3%
same,max response,HEK293,3.66%
same,max response,KB-3-1,-2.49%
same,max response,NIH3T3 [1],-0.659%
same,Potency,MCC-13,inactive
same,Potency,MCC-26,inactive
same,Potency,MKL-1,inactive
same,Potency,MKL-2,inactive
same,Potency,UISO,inactive
same,Potency,WaGa,inactive
same,Potency,C33A,inactive
same,Potency,CAOV3,inactive
same,Potency,CASKI,inactive
same,Potency,Es-2,inactive
same,Potency,HeLa,inactive
Cc1ccc(-c2ncc(Cl)cc2-c2ccc(S(C)(=O)=O)cc2)cn1,max response,CRL-7250,-1.19%
same,max response,HEK293,4.1%
same,max response,HaCat,-27.8%
same,max response,NIH3T3 [1],-3.08%
same,Potency,MCC-13,inactive
same,Potency,MKL-1,inactive
same,Potency,MKL-2,inactive
same,Potency,UISO,inactive
same,Potency,WaGa,inactive
same,Potency,C33A,inactive
same,Potency,CAOV3,inactive
same,Potency,CASKI,inactive
same,Potency,Es-2,inactive
same,Potency,HeLa,inactive
CCCCCN=C(N)N/N=C/c1c[nH]c2ccc(OC)cc12,Potency,W2,1.51 µM (active)
same,Potency,CRL-7250,18.8 µM (active)
same,Potency,HEK293,8.41 µM (active)
same,max response,KB-3-1,1.55%
same,Potency,MCC-26,23.7 µM (active)
same,Potency,MKL-1,inactive
same,Potency,MKL-2,inactive
same,Potency,UISO,11.9 µM (active)
same,Potency,WaGa,inactive
OC[C@H]1O[C@@H]2O[C@H]3[C@H](O)[C@@H](O)[C@@H](O[C@H]4[C@H](O)[C@@H](O)[C@@H](O[C@H]5[C@H](O)[C@@H](O)[C@@H](O[C@H]6[C@H](O)[C@@H](O)[C@@H](O[C@H]7[C@H](O)[C@@H](O)[C@@H](O[C@H]8[C@H](O)[C@@H](O)[C@@H](O[C@H]1[C@H](O)[C@H]2O)O[C@@H]8CO)O[C@@H]7CO)O[C@@H]6CO)O[C@@H]5CO)O[C@@H]4CO)O[C@@H]3CO,Potency,W2,inactive
same,outcome,CRL-7250,inactive
same,outcome,HEK293,inactive
same,max response,KB-3-1,3.96%
same,max response,NIH3T3 [1],-2.76%
same,outcome,HEK293T,inactive
same,Potency,MCC-13,inactive
same,Potency,MCC-26,inactive
same,Potency,MKL-1,inactive
same,Potency,MKL-2,inactive
same,Potency,UISO,inactive
same,Potency,WaGa,inactive
same,Potency,C33A,inactive
same,Potency,CAOV3,inactive
same,Potency,CASKI,inactive
same,Potency,Es-2,inactive
same,Potency,HeLa,inactive
CN1CCC(OC(c2ccccc2)c2ccccc2)CC1,Potency,W2,3.22 µM (active)
same,outcome,CRL-7250,inactive
same,max response,HEK293,-17.7%
same,outcome,NIH3T3 [1],inactive
same,Potency,MCC-13,inactive
same,Potency,MCC-26,inactive
same,Potency,MKL-1,inactive
same,Potency,MKL-2,inactive
same,outcome,NIH3T3 [2],inactive
same,Potency,UISO,inactive
same,Potency,WaGa,inactive
same,Potency,C33A,inactive
same,Potency,CAOV3,inactive
same,Potency,CASKI,inactive
same,Potency,Es-2,inactive
same,Potency,HeLa,inactive
